A1 inh: caspase 3/7 activation in MEF A1-2A-BIM cells, primary screen, A1 inhibitor project, cell-based, luminescence, HTS; AID 2462, 2010; caspase activation, % (test concentration not listed); hit rate 0.066% among 330,000; Caspase-Glo 3/7 luminescence, 3 h; percent of clofoctol response, vehicle zero;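 active means over half of replicate activation scores above 10%, or exactly half above 10 with the replicate mean above 10; inconclusive means replicate mean below 10 yet half the replicates above 10; inactive means over half of replicates below 10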
Beta2AR agonist: beta2AR agonists driving receptor internalization, primary screen, cell-based, FAP fluorogen, flow cytometry; Beta-2 adrenergic receptor (Homo sapiens), P07550; Am2.2-beta2AR cells; response, % (concentration not given with the values); hit rate 0.43% among 340,000; AID 504454, 2011;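 active means response above a set limit, near 3 SD of response in nonfluorescent compounds, cut at about 42% in these data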
Target sequence (P07550 whole entry, looked up): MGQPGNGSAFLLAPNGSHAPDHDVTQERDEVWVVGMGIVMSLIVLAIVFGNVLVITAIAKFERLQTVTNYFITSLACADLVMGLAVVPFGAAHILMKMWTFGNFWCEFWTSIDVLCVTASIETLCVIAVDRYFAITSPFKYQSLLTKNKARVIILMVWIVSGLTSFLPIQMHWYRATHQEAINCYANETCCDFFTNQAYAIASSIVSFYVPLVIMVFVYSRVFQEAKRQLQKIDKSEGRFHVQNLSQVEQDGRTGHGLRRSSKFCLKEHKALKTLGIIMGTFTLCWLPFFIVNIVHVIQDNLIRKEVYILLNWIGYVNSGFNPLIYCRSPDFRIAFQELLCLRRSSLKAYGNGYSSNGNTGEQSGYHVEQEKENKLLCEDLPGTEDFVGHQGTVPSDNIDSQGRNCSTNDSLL
dFosB act-1: activators of delta FosB homodimer, primary screen, biochemical, fluorescence polarization, TAMRA-CDK5 oligo, single point; Protein FosB (Mus musculus), P13346; purified delta FosB; percent of positive-control signal above neutral wells; activation, % at 25 µM; hit rate 0.99% among 340,000;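 active means mean activation above about 17%, with every replicate also reaching it, limit read from the data, passing the limit was not always enough; inconclusive means only one of the two conditions met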
DYRK1A inh: rat Dyrk1A kinase inhibitors, primary screen, biochemical, single point, plate reader | Dual specificity tyrosine-phosphorylation-regulated kinase 1A (Rattus norvegicus), Q63470 | AID 504441, 2011 | inhibition, % at 12.5 µM | hit rate 0.43% among 310,000 | ADP-Glo luminescence, NFATc1 peptide; in the data active means inhibition above about 50%;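 further: plate controls were vehicle with enzyme for no effect and no enzyme for full effect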
dFosB act-2: activators of mouse delta FosB DNA binding, confirmation, biochemical, fluorescence polarization, TAMRA-CDK5 oligo, cherry-picked samples; purified delta FosB; normalised: neutral wells 0, positive control 100; shares compounds with dFosB act-1; 2,400 tested, under 10 active; activation, % at 24.9 µM;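 active means highest replicate activation at or above 34% and every replicate reaching that threshold; inconclusive means meets only one of the two criteria; inactive means meets neither criterion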;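 further: higher polarization means more probe DNA bound by delta FosB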
Dyrk1A artifact: ADP-Glo luciferase interference without Dyrk1A, dose response, artefact control for Dyrk1A inhibitor project, biochemical, luminescence, cherry-pick, set 02; shares compounds with DYRK1A inh; ADP-Glo luciferase artifact assay, no Dyrk1A; 1,300 tested, under 10 active; AC50, µM (titrated, usually from 12 µM), inactives show top-dose activity change, negative = inhibition;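 active means fitted half-maximal dose AC50 no more than ten times the top valid tested dose, with luminescence dropping as dose rises; inconclusive means poor fit, or flat fit with 30 to 70% inhibition; inactive means the rest, signal increases included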
B2AR ag CP1: beta2AR agonists via receptor internalization, confirmation, cell-based, FAP fluorogen, flow cytometry, single point, cherry pick 1; shares compounds with Beta2AR agonist; Am2.2-beta2AR cells, FAP surface receptor; hits give low values; percent response (surface receptor), % at 10 µM; hit rate 25% among 1,100; AID 540358, 2011;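 active means surface receptor percent response at or below 58%, roughly 3 SD from nonfluorescent compounds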
B2AR FAP counter: fluorescence artifact in beta-2AR agonist FAP counterscreen; shares compounds with Beta2AR agonist; Am2.2 cells, FAP fluorogen flow cytometry; hits give low values; calls only at 10 µM; 1,100 tested, under 10 active; AID 588765;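 active means percent response below a set limit in fluorescence channel 1 and below 50% in channel 8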
* = called active by the depositor; i = inactive; ? = inconclusive; . = no result shown. This is a sample that favours compounds with a hit; in the whole collection about 1.6% have one here.

SMILES	A1 inh	Beta2AR agonist	dFosB act-1	DYRK1A inh	dFosB act-2	others
CCCCCC1CCC(c2n[nH]c(=S)n2C)CC1 (stereo not drawn)	0	-4	-8	.	.	B2AR ag CP1=110;B2AR FAP counter=i
COc1ccc(NC(=O)C2(c3ccc(NC(=O)c4ccc(C)cc4)cc3)CCCC2)cc1	0	5	23*	-6	0
CCOc1ccc(NC(=O)[C@@H](NC(=O)OCc2ccccc2)[C@@H](C)CC)cc1	0	-2	-5	1	.
CCOC(=O)COc1ccccc1/C=C\[N+](=O)[O-]	3	51*	-7	-5	.
CCOC(=O)c1c(NC(=O)C2CCCO2)sc(C(N)=O)c1C (stereo not drawn)	0	9	-3	-2	.
Clc1ccc(OCc2nnc3n2CCCCC3)c(Cl)c1	0	-13	-9	4	.
NC(=O)CC(NC(=O)c1ccccc1)c1ccc(NCCc2ccc(F)cc2)c([N+](=O)[O-])c1 (stereo not drawn)	0	-5	-4	-14	.
Cc1cc(OCC(=O)N2CCC[C@@H]2C(=O)O)c2c(C)c(C)c(=O)oc2c1	0	1	-3	-9	.
COc1ccc(NC(=O)Cn2nnc(-c3ccccc3NC(=O)C3CC3)n2)cc1	1	-1	6	0	.	B2AR ag CP1=119;B2AR FAP counter=i
COc1ccc(CNCCC(c2ccc(F)cc2)c2ccc(OC)cc2)cc1 (stereo not drawn)	0	35	21*	2	4	B2AR ag CP1=88;B2AR FAP counter=i
CCOc1ccc(NC(=O)CNC(=O)c2nn(-c3ccc(OC)c(OC)c3)c(=O)c3ccccc23)cc1	0	54*	76*	-3	1	B2AR ag CP1=67;B2AR FAP counter=i
CC(C)CNC(=O)C(=O)Nc1cc2c3c(c1)C(C)C(=O)N3CCC2 (stereo not drawn)	0	-3	-5	-3	.
CC(C)NCC(O)c1cc(O)cc(O)c1 (stereo not drawn)	0	0	5	0	.	B2AR ag CP1=93;B2AR FAP counter=i
CCC(=O)C1CCCN(C(=O)CCc2nnc(C3(c4ccc(Cl)cc4)CCC3)o2)C1 (stereo not drawn)	-1	3	-7	5	.
CCOC(=O)c1c(C)[nH]c(C(=O)OCC(=O)Nc2cc(C)ccc2OC)c1C	-1	-16	23*	-16	0
CC(Sc1nc(-c2ccccc2)cc(C(F)(F)F)n1)C(=O)NCCN1CCOCC1 (stereo not drawn)	0	-23	-6	-11	.
COc1ccc(CNC(=O)[C@H](C)NC(=O)C2CCN(S(=O)(=O)c3ccc(C)cc3)CC2)cc1	2	2	3	0	.
O=C(Nc1ccc(F)cc1)Nc1ccc(Cl)cn1	-1	2	42*	1	1
CC(C)Cn1nc(NS(=O)(=O)c2ccccc2)c2cc3ccccc3nc21	2	1	-1	-4	.	B2AR ag CP1=127;B2AR FAP counter=i
O=C(Cn1nc(-c2ccccc2)ccc1=O)Nc1ccc(NC(=O)c2ccccn2)cc1	0	125*	25*	2	0	B2AR ag CP1=26*;B2AR FAP counter=i
CCC1CCCCN1CCCNC(=O)c1ccc(/C=C2/Sc3ccccc3NC2=O)cc1 (stereo not drawn)	1	44*	38*	10	0	B2AR ag CP1=108;B2AR FAP counter=i
O=c1c2c(O)cc(O)cc2oc2c(O)ccc(O[C@H]3O[C@@H](CO)[C@H](O)[C@@H](O)[C@@H]3O)c12	0	0	17*	73*	-1	Dyrk1A artifact=9%
O=C(Nc1cccc(-c2cn3cccnc3n2)c1)c1ccc(Br)o1	0	-2	19*	51*	7	Dyrk1A artifact=10%
ClCc1nc2ccccc2c2ccccc12	1	15	-7	1	.
CC(=O)Nc1ccc(NC(=O)CCCCCN2C(=O)c3ccccc3C2=O)cc1	0	-8	25*	-2	-1
SMILES	A1 inh	Beta2AR agonist	dFosB act-1	DYRK1A inh	dFosB act-2	others
NS(=O)(=O)c1ccc(NS(=O)(=O)c2ccc(C3CNC(=O)C3)cc2)cc1 (stereo not drawn)	-1	17	-12	1	.
N#Cc1ccc(-c2cccnc2)nc1SCc1ccc(Cl)cc1Cl	0	52*	108*	2	3	B2AR ag CP1=71;B2AR FAP counter=i
CCOC(=O)[C@@H]1[C@H]2COc3ccccc3[C@H]2N2C(=O)N(c3cccc(Cl)c3)C(=O)[C@]12C	-1	2	-6	4	.
O=C1CC(C(=O)Nc2ccc(Cl)c(Cl)c2)S/C(=N\N=C\c2ccco2)N1 (stereo not drawn)	0	16	32*	-7	0
CCc1ccc2nc(N(CCCN(C)C)C(=O)c3ccc(S(=O)(=O)N4CCCc5ccccc54)cc3)sc2c1	3	28	23*	18	7
Cc1c(C(=O)NC2CC(=O)N(c3ccc4c(c3)OCCO4)C2)cccc1[N+](=O)[O-] (stereo not drawn)	0	1	3	5	.
O=C(CSc1nnnn1-c1ccccc1)Nc1ncc(Cc2cc(Cl)ccc2Cl)s1	0	5	11	-3	.
CN(C)CCCn1c(SCC(=O)N2c3ccccc3Sc3ccccc32)nc2ccccc2c1=O	1	49*	24*	-2	0	B2AR ag CP1=59;B2AR FAP counter=i
CCCCN(C(=O)c1cc(Cl)nc2ccccc12)c1c(N)n(Cc2ccccc2)c(=O)[nH]c1=O	0	-3	27*	-6	-1
CCOc1cc2[nH]c(=S)n(Cc3ccc(C(=O)NCCCN(CC)CC)cc3)c(=O)c2cc1OCC	1	16	30*	0	5
COc1cccc(Oc2nc(N)ncc2[N+](=O)[O-])c1	1	5	1	-1	.
CCOC(=O)c1ccc(NC(=O)CC2S/C(=N/N=C3/NC(=O)CS3)NC2=O)cc1 (stereo not drawn)	1	-2	23*	.	1
